This is a sample that favours compounds with a hit; in the whole collection about 2% have one here.
Six1-Eya2 blk = blocks human Six1 binding to Eya2 | Q15475+O00167 | AlphaScreen GST-Six1/His-Eya2 binding, biochemical; stronger effect = lower value | activity change, % (test concentration not listed) | 0.56% of 360,000 active
Target sequence (O00167 whole entry, looked up): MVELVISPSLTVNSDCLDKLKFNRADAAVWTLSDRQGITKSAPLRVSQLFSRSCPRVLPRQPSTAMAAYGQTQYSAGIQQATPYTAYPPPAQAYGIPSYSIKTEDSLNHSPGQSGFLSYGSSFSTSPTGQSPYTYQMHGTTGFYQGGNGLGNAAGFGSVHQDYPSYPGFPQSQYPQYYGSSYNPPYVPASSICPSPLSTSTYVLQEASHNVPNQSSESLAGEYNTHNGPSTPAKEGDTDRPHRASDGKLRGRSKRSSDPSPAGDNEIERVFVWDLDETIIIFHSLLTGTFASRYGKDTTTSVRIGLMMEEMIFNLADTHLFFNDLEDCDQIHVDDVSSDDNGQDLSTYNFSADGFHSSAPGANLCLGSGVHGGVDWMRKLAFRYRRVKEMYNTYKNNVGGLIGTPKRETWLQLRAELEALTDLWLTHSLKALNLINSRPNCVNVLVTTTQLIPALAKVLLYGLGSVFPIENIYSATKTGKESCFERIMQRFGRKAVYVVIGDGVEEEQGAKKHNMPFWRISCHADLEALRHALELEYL
Target sequence (Q15475 whole entry, looked up): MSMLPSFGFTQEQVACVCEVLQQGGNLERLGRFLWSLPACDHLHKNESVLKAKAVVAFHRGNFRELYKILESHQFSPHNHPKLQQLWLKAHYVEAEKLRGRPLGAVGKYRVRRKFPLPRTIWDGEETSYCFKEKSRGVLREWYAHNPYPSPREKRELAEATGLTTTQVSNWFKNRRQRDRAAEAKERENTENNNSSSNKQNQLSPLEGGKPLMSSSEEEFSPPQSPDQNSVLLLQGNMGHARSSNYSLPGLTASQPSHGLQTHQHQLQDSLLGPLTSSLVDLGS
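Homogeneous AlphaScreen proximity assay pairing GST-Six1 with His-tagged Eya2 (added as 5X mix: 250 nM and 500 nM) in 50 mM Tris pH 8.0, 300 mM NaCl, 1 mM TCEP. Glutathione donor and nickel acceptor beads; 1 h, 37 °C, dark.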
KDM4E inh = blocks human JMJD2E demethylase activity. B2RXH2. JMJD2E catalytic domain, FDH-coupled NADH fluorescence (FDH is formaldehyde dehydrogenase). Potency, µM (top dose mostly 57.1 µM), inactives show top-dose activity change, negative = inhibition, most hits filed as inhibitors. 1.6% of 230,000 active. AID 2147; active = well fitted inhibition curve with a large enough effect, not every such curve was filed as active; inconclusive = small, poorly fitted or top-dose-only effect, or another doubt; inactive = no such curve, though single readings can be large or run the other way;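 note: potency is the fitted concentration of half-maximal effect; 0% = wells with enzyme and -100% = buffer wells without enzyme; nearly all actives have a fitted effect of over 50% in size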
KCNH2 3.1 block = inhibitors of human KCNH2 3.1 potassium channel isoform | U2OS KCNH2 3.1, thallium flux FluxOr; stronger effect = lower value | 0.95% of 340,000 active | AID 720553 | activity change, % (tested at about 1.8 µM);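 active = maximum activity change below -70%; inconclusive = maximum activity change from -70% to -50%; inactive = maximum activity change above -50%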;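 note: thallium influx rate constant from kinetic fluorescence after stimulation buffer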
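Normalized rate constant (relative to positive and negative DMSO controls) derived from a 2 min kinetic fluorescence read after stimulation; U2OS cells expressing the 3.1 isoform via virus at 1.77 x 10^8 /mL.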
KCNH2 WT inh = inhibitors of human wildtype KCNH2 potassium channel; Q12809; 0.37% of 340,000 active; U2OS, BacMam KCNH2, thallium flux FluxOr; stronger effect = lower value; activity change, % at 1.84 µM;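 active = maximum activity change below -70%; inconclusive = maximum activity change between -70% and -50%; inactive = maximum activity change above -50%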
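U2OS cells were transduced with wild-type KCNH2 virus (2.03 x 10^8 / mL) for 4 h at room temperature, then cultured overnight at 37 C. Thallium flux was read with FluxOr dye. Rate constants were normalized to DMSO controls.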
CtBP-E1A inh = CtBP/E1A binding inhibition | AlphaScreen GST-E1A/His-CtBP binding, 1536-well; stronger effect = lower value | activity change, % (no concentration beside the values) | 0.49% of 340,000 active | AID 651724
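Homogeneous bead-based format: GST-tagged E1A captured on glutathione donor beads, His-tagged CtBP on nickel acceptor beads; compounds precede bead addition by 2 h at 37 °C.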
Numbers without * were called inactive; ? = inconclusive; nt = no result given. Cut-off read from the data, not from the text of the source, unless noted: active = activity change below about -65%; inconclusive = mostly about -30% to -63%; inactive = weaker than that. Unless noted, % is set by controls: 0 for no effect and ±100 for the full control effect.

SMILES	Six1-Eya2 blk	KDM4E inh	KCNH2 3.1 block	KCNH2 WT inh	CtBP-E1A inh
O=[N+]([O-])c1cc(CN2CCCC2)ccc1Sc1ccc(Cl)cc1	?	-3.9%	-92.1*	25.5	-9.9
CSc1nnc(-c2cc(C)on2)n1-c1ccccc1	-1.3	0.7%	5.3	1.1	-3.9
COCCNC(=O)C1CCN(S(=O)(=O)N2CCC3(CC2)OCCO3)CC1	-7.5	5.0%	-200.3*	-8.1	-18.7
Cc1ccc(SC(C)C(=O)NCc2cccnc2)cc1 (stereo not given)	5.4	5.0%	-6.8	-9.6	0.9
C/C(=N\NC(=O)c1ccccc1-n1cccc1)c1ccccn1	-92.1*	nt	13.0	1.1	?
CCOc1ccc2nc(N(CCN(CC)CC)C(=O)/C=C/c3cccs3)sc2c1	-1.3	nt	-80.5*	?	0.0
Cc1c(Cl)cccc1NC(=O)c1cc(-c2ccccc2O)n[nH]1	4.9	0.1%	-103.3*	-22.3	-11.0
CC(C)(C)c1ccccc1NC(=O)CN1C(=O)NC2(CCCCCC2)C1=O	6.0	nt	1.9	-169.9*	8.9
CCCN1CCC(=O)N([C@H](CSc2ccc(C)cc2)Cc2ccccc2)CC1	-14.8	-9.0%	-101.2*	17.3	-17.6
O=c1[nH]c(SCc2ccccc2Cl)nc2[nH]ncc12	1.9	3.6%	-3.8	4.1	-12.5
O=C(CCS(=O)(=O)c1ccc(F)cc1)Nc1nc(-c2ccccn2)cs1	-76.3*	nt	10.7	3.6	nt
O=S(=O)(NCC1CCCO1)c1ccc(Oc2ccccc2)cc1 (stereo not given)	3.1	2.3%	-24.2	-1.8	4.8
COc1ccc(OCC(=O)N/N=C/c2cccc3cccnc23)cc1	-80.2*	nt	15.5	-5.4	-85.6*
CC(C)(C)c1ccc(S(=O)(=O)N2C=CC(C(F)(F)F)=NCC2)cc1	1.3	0.0%	-7.2	24.2	-0.1
CC1=NN(c2ccc(C(=O)OC(C)C)cc2)C(=O)/C1=C\C=C\c1ccco1	-12.5	3.9%	-194.1*	-201.6*	-16.3
CCC(CC)C(C(=O)NCc1ccccc1)N1CCN(c2cccc(C)c2C)CC1 (stereo not given)	-0.3	nt	nt	nt	7.2
Cc1ccccc1C(=O)Nc1ccnn1C1CCN(C(C)Cc2ccccc2F)CC1 (stereo not given)	-12.8	nt	-75.8*	2.5	1.2
CCS(=O)(=O)Nc1cccc(-c2ccc3nnc(-c4cccnc4)n3n2)c1	-66.9*	nt	9.0	7.4	-85.5*
Cc1ccc(N(CC(=O)NCc2ccco2)C(=O)CCC(=O)Nc2nccs2)cc1	-4.3	14.0%	4.2	-0.1	2.3
Cc1ccc(S(=O)(=O)CCC(=O)Nc2nc(-c3ccncc3)cs2)cc1	-4.6	nt	16.5	10.4	nt
CCC(C(=O)OCC(=O)Nc1c(C)nn(-c2ccccc2)c1C)c1ccccc1 (stereo not given)	4.4	nt	-7.5	5.4	-4.6
O=S(=O)(NC1CCCCC1N1CCN(c2ccc(F)cc2)CC1)c1ccccc1 (stereo not given)	1.3	nt	-81.1*	26.7	nt
O=c1[nH]c(N/N=C\c2ccc3c(c2)OCO3)nc2ccccc12	?	-1.4%	nt	3.0	-68.4*
Brc1ccc2[nH]c3c(N4CCc5ccccc5C4)ncnc3c2c1	-13.9	3.55µM*	-7.3	-10.6	-14.1
C/C(=N\NC(=O)c1cc2ccccc2cc1O)c1ccccn1	-23.3	nt	-8.3	0.3	-20.6
SMILES	Six1-Eya2 blk	KDM4E inh	KCNH2 3.1 block	KCNH2 WT inh	CtBP-E1A inh
CCc1nnc(NC(=O)CSc2nnc(C)n2CC2CCCO2)s1 (stereo not given)	7.2	7.1%	5.0	-161.0*	4.7
O=S(=O)(N/N=C1\CC(c2ccccc2)Oc2ccccc21)c1ccccc1 (stereo not given)	-4.8	-1.3%	-4.1	-10.6	-3.9
C[C@H]1C=C(C(=O)NCc2nc3ccccc3[nH]2)O[C@@H](OCc2ccc(CO)cc2)C1	-5.9	9.3%	-17.3	-4.2	-9.3
CCCn1c(N)c(C(=O)CN(C)CC(=O)Nc2cccc(F)c2)c(=O)[nH]c1=O	-3.8	nt	-78.9*	-19.8	nt
Cc1ccc(NC(=O)c2nn(C34CC5CC(CC(C5)C3)C4)cc2[N+](=O)[O-])cc1	-22.6	2.7%	-14.5	-3.8	-5.6
CC(=O)Nc1ccccc1NS(=O)(=O)c1ccc(Cl)cc1	7.2	3.1%	-8.6	4.3	-0.7
NC(=O)N/N=C/c1c(O)ccc2oc3c(c12)CCCC3	-19.9	28.2µM*	14.6	-15.6	-18.1
Oc1c(Br)cc(Br)c2cccnc12	-75.0*	20µM*	-1.5	4.4	-78.1*
Cc1c(C(=O)Oc2cccc3cccnc23)cccc1[N+](=O)[O-]	-88.5*	?	4.1	2.1	2.0
FC(F)(F)Oc1ccc(Nc2nc(N3CCOCC3)nc(N3CCOCC3)n2)cc1	8.7	nt	-77.2*	11.5	0.0
COc1ccc(-c2csc(-c3cccs3)n2)c(OC)c1	39.2	?	-21.9	-2.4	37.7
C=CCN(CC=C)C(=S)NC(=O)c1ccc(OC)cc1	13.0	-6.8%	4.5	-19.4	-15.4
O=C1CCCC2=C1C(c1cccs1)Nc1ccccc1N2 (stereo not given)	12.8	-4.0%	-13.1	-1.1	4.8
Oc1[nH]c2ccc(Br)cc2c1N=NC(=S)N1CCOCC1	-78.1*	?	-16.9	nt	?
O=C1NC(c2cccs2)Nc2ccccc21 (stereo not given)	-19.9	?	-6.2	1.4	-8.3
Cc1ccc(C(=O)CSc2nnc(-c3ccccc3)o2)cc1	2.0	3.4%	-18.6	2.7	8.6
CC(C(=O)O)N1C(=O)/C(=C/C=C/c2ccco2)SC1=S (stereo not given)	-74.0*	0.891µM*	12.5	-9.0	-6.5
CCC(C)[C@H](NC(=O)Nc1ccc(S(N)(=O)=O)cc1)C(=O)OC (stereo not given in full)	4.7	-3.0%	-4.7	1.9	11.1
COc1ccccc1Nc1nc(-c2sc(NC(=O)c3ccc([N+](=O)[O-])cc3)nc2C)cs1	nt	7.2%	nt	nt	nt
CCCS(=O)(=O)NC(=O)C1(C)CCN(C(=O)Cc2ccc(F)cc2)C1 (stereo not given)	1.9	nt	nt	nt	0.9
Nc1nc(N2CCN(C(=O)c3ccco3)CC2)nc2ccccc12	1.0	?	0.7	8.0	-1.7
COc1ccc(CN2CC(C(=O)NCCN3CCOCC3)CC2=O)cc1 (stereo not given)	8.3	1.3%	2.0	-5.8	-1.9
COc1ccc(N2CC(O)(c3ccc(OC(F)F)cc3)[N+]3=C2CCCC3)cc1 (stereo not given)	-9.5	-3.5%	-72.5*	-85.7*	-6.2
CCN(CC1CCCN(CCc2cccc(F)c2)C1)C(=O)c1cc(C)oc1C (stereo not given)	-14.9	nt	-29.2	41.1	-5.9

Assay outcomes deposited in PubChem BioAssay by National Center for Advancing Translational Sciences (NCATS).
